B2AR arrestin: recruits beta-arrestin to the human beta2-adrenergic receptor | P07550 | beta-arrestin recruitment to beta2AR, cell-based reporter | Potency, µM (titrated, usually from 46.1 µM), inactives show at the top dose activation, hits mostly activators | hit rate 0.02% among 330,000 | AID 492947;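 note: potency is the fitted concentration of half-maximal effect; 0% = DMSO controls and full agonism = EC100 isoproterenol or metaproterenol; nearly all actives have a fitted effect of over 65% in size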
Target sequence (P07550 whole entry, looked up): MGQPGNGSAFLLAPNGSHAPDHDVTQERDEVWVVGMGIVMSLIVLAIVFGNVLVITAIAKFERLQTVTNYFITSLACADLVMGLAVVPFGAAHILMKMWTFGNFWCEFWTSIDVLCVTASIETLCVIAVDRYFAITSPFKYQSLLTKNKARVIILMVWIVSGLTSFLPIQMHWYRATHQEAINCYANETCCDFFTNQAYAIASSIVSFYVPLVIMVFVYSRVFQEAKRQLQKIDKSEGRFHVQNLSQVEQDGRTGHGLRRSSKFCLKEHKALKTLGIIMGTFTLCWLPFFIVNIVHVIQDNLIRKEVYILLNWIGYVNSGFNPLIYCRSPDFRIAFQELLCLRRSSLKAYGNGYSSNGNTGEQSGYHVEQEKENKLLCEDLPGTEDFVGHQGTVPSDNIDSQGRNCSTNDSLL
RXFP1 antagonist: antagonists of human relaxin receptor RXFP1; hit rate 0.59% among 350,000; HEK293-RXFP1, relaxin-stimulated cAMP HTRF, 30 min; hits give low values; activity change, negative = inhibition, % at 57.5 µM;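 active = activity change of -60% or lower, but not beyond a set lower limit; inconclusive = change between -60% and -40%, or beyond the set limit; inactive = change above -40%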
BCR signal inh: blocks chronic active B-cell receptor signaling. ABC-DLBCL IkBa-CBG/CBR reporter, luminescence ratio, 4 h. Potency, µM (top dose mostly 46.1 µM), inactives show at the highest dose activity change, negative = inhibition, usual class: inhibitors. hit rate 0.05% among 340,000. AID 493014; active = well fitted inhibition curve with a large enough effect in the signal ratio, with a control signal flat, not every such curve was filed as active; inconclusive = small, poorly fitted or top-dose-only effect, or effect the other way, or a change in a side signal; the % refers to the signal ratio;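 note: potency is the fitted concentration of half-maximal effect; plate controls were basal doxycycline-induced cells for no effect and cells given 10 µM MG132 for full effect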
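TMD8 human ABC-DLBCL cells with doxycycline-inducible IκBα–green luciferase fusion and unfused red luciferase, in 0.5% FBS medium; compounds up to 46 uM, 4 h at 37C. Green/red luminescence ratio, filter-overlap corrected, fitted to concentration-response curves.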
RXFP1 agonist: RXFP1 (human) receptor agonism; Q9HBX9; HEK293T-RXFP1 cAMP TR-FRET, 30 min; response scale: percent of porcine relaxin response, buffer zero; Potency, µM (titrated, usually from 57.5 µM), without a hit: at the highest dose activation, most hits filed as activators; hit rate 0.3% among 370,000; note: potency is the fitted concentration of half-maximal effect; nearly all actives have a fitted effect of over 60% in size
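HEK293T cells stably expressing RXFP1 were pretreated with the PDE4 inhibitor Ro 20174, exposed to compounds for 30 min at 37C, lysed, and cAMP was read by TR-FRET. Data normalized to buffer (basal) and 29 nM porcine relaxin (100%).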
* hit, by the source's call. Most compounds without a hit are left out; they make up all but 0.59% or so of the library. Unless noted, calls come from the whole dose curve; as a rule, active = well fitted activation curve with a large enough effect; inconclusive = small, poorly fitted or top-dose-only effect; inactive = flat fitted curve, though single readings scatter. Unless noted, % is set by controls: 0 for no effect and ±100 for the full control effect.

CCOC(=O)C1CCN(C(=O)c2ccc3c(c2)N=C(CC)c2cc(C)ccc2S3)CC1 was read as RXFP1 agonist 2%.
Cc1cc(C)c(S(=O)(=O)N2CCN(S(=O)(=O)N3CCCCCC3)CC2)c(C)c1 was read as B2AR arrestin -1%, RXFP1 antagonist 6, BCR signal inh 1% and RXFP1 agonist 2%.
Screening O=[N+]([O-])c1cc(Cl)c(O)c2ncccc12 returned B2AR arrestin inconclusive, RXFP1 antagonist -22, BCR signal inh inconclusive and RXFP1 agonist -2%.
`Cc1cccc(OCC(O)CNC(C)(C)C)c1C` (stereo not given) gave RXFP1 antagonist 11.
Screening Cc1cccc(CS(=O)(=O)c2ncc(Cl)c(C(=O)NCc3ccc4c(c3)OCO4)n2)c1 returned B2AR arrestin -1%, RXFP1 antagonist -87*, BCR signal inh inconclusive and RXFP1 agonist 0%.
CC1(C)O[C@@H]2C[C@H]3[C@@H]4CCC5=CC(=O)CC[C@]5(C)[C@@]4(F)[C@@H](O)C[C@]3(C)[C@]2(C(=O)CCl)O1 was read as B2AR arrestin 0%, RXFP1 antagonist -73*, BCR signal inh inconclusive and RXFP1 agonist -3%.
`Cc1cc(=S)c2cccc(C)c2[nH]1` gave B2AR arrestin 0%, RXFP1 antagonist 20, BCR signal inh -12% and RXFP1 agonist 22µM*.
Screening CC1=C(C(=O)Nc2cccc(C(F)(F)F)c2)C(c2ccccc2)n2ncnc2N1 (stereo not given) returned RXFP1 agonist -2%.
Screening O=C1Nc2ccccc2/C1=C\C(=O)c1ccccc1 returned B2AR arrestin -1%, RXFP1 antagonist inconclusive, BCR signal inh inconclusive and RXFP1 agonist 0%.
For CC(C)(C)c1ccc2c(c1)OC(C(=O)N/N=C\c1ccc(-c3cccc(C(=O)O)c3)o1)CO2 (stereo not given) the results were B2AR arrestin 0%, RXFP1 antagonist -74*, BCR signal inh -2% and RXFP1 agonist 4%.
Screening COc1cccc(CNC(=O)CSc2c3c(nc4ccc(Cl)cc24)CCCC3)c1OC returned RXFP1 antagonist 22 and RXFP1 agonist 12%.
Screening Cc1ccc(S(=O)(=O)N(C)C)cc1NC(=O)CSc1nncs1 returned B2AR arrestin -1%, RXFP1 antagonist -22, BCR signal inh -3% and RXFP1 agonist 8%.
`CCCCC(CC)CNC(=O)CC(C)OC(=O)CCC(=O)O` (stereo not given) gave RXFP1 antagonist 6.
Screening CN1CCN(c2cc(N3CCN(C(=O)c4ccco4)CC3)c3c4c(onc24)-c2ccccc2C3=O)CC1 returned B2AR arrestin 0%, RXFP1 antagonist -20, BCR signal inh inconclusive and RXFP1 agonist 2%.
`Cc1ccc(CNC(=O)c2cc(=O)c3cc(C)c(C)cc3o2)cc1` gave RXFP1 antagonist 2 and RXFP1 agonist 3%.
`CC/C(C)=N\NC(=O)CNC(=O)c1ccc(Cl)cc1Cl` gave B2AR arrestin 0%, RXFP1 antagonist -5, BCR signal inh 13µM* and RXFP1 agonist 1%.
For COc1ccccc1CNC(=O)CSc1ncc2c(n1)-c1ccc(Cl)cc1N(Cc1ccccc1)S2(=O)=O the results were RXFP1 antagonist 7 and RXFP1 agonist 4.5µM*.
CC1CCCCC1NC(=O)CCCCCn1c(=S)[nH]c2ccsc2c1=O (stereo not given) was read as B2AR arrestin 1%, RXFP1 antagonist -73*, BCR signal inh -2% and RXFP1 agonist 4%.
`CN(C)CCCN(C(=O)c1ccc2c(c1)CCCC2)c1nc2ccc(Cl)cc2s1` gave B2AR arrestin 0%, RXFP1 antagonist -77*, BCR signal inh inconclusive and RXFP1 agonist 1%.
`Cc1cc(NC(=O)N2CCC(CN3CCOCC3)CC2)ccc1Br` gave RXFP1 antagonist -2 and RXFP1 agonist 1%.
For COc1ccc(NC(=O)c2cccc(N3C(=O)C4C5C=CC(C5)C4C3=O)c2)c(OC)c1 (stereo not given) the results were B2AR arrestin -1%, RXFP1 antagonist 7, BCR signal inh inconclusive and RXFP1 agonist 0%.
For CCC(C)NC(=O)CCC(=O)N1Cc2ccccc2Oc2ncccc21 (stereo not given) the results were RXFP1 antagonist -1 and RXFP1 agonist -1%.
Screening COCCCNC(=O)c1sc2nc(C)c(C(=O)Nc3ccc(Cl)cc3)c(-c3ccc(Br)cc3)c2c1N returned RXFP1 antagonist -16 and RXFP1 agonist 35µM*.
`COc1ccccc1CCNC(=O)Cc1c(C)c2cc(Cl)c(O)cc2oc1=O` gave RXFP1 antagonist -1 and RXFP1 agonist 18%.
Cc1ccc(Nc2nccc(N(C)c3ccc4c(C)n(C)nc4c3)n2)cc1S(N)(=O)=O was read as RXFP1 antagonist -39.
`CCN(Cc1ccccc1)S(=O)(=O)c1ccc2c(c1)NC(=O)CC(=O)N2` gave B2AR arrestin -1%, RXFP1 antagonist 0, BCR signal inh 19% and RXFP1 agonist 1%.
COc1ccccc1NC(=O)c1sc2nc3n(c(=O)c2c1C)CCC3 was read as B2AR arrestin -1%, RXFP1 antagonist 16, BCR signal inh 2% and RXFP1 agonist 8.9µM*.
For Cc1[nH][nH]c(=O)c1C(c1ccc(-c2cccc(C(=O)O)c2)o1)c1c(C)[nH][nH]c1=O the results were B2AR arrestin 0%, RXFP1 antagonist 6, BCR signal inh -4% and RXFP1 agonist 4%.
`O=C(NCc1ccc(Cl)cc1)C1CCCN(c2nc3ccccc3n3cccc23)C1` (stereo not given) gave RXFP1 antagonist -64* and RXFP1 agonist 3%.
For COc1ccc(N2CCN(C(=O)c3cc4c(C)nc5ccccc5c4o3)CC2)cc1 the results were B2AR arrestin 0%, RXFP1 antagonist -76*, BCR signal inh inconclusive and RXFP1 agonist 0%.
`CCOC(=O)CSc1nc(C(C)C)nc2sc(C)c(C)c12` gave B2AR arrestin 0%, RXFP1 antagonist -60*, BCR signal inh -3% and RXFP1 agonist 0%.
For COc1ccc(NS(=O)(=O)c2cc(-c3cnc(C4CC4)o3)ccc2C)cc1 the results were B2AR arrestin 0%, RXFP1 antagonist 7, BCR signal inh 13µM* and RXFP1 agonist 3%.
Screening CCOC(=O)N1CCN(C(=O)c2ccc(-n3c(=S)[nH]c4ccccc4c3=O)cc2)CC1 returned B2AR arrestin 3%, RXFP1 antagonist -107*, BCR signal inh -2% and RXFP1 agonist 29%.
For COc1ccc2c(c1)c(/C=N/Nc1nc3ccccc3[nH]1)c(C)n2C the results were B2AR arrestin 0%, RXFP1 antagonist -23, BCR signal inh 16µM* and RXFP1 agonist -2%.
Cc1ccc2c(CNCCc3ccco3)c(C(=O)O)n(Cc3ccc(F)cc3)c2c1 was read as RXFP1 agonist 1%.
For C[C@]12CCC(=O)C=C1[C@@H]1C[C@@H]1[C@H]1[C@@H]3[C@@H]4C[C@@H]4[C@@]4(CCC(=O)O4)[C@@]3(C)CC[C@@H]12 the results were RXFP1 antagonist -25.
`O=C1c2[nH]nc(-c3ccccc3O)c2C(c2ccc(Cl)cc2)N1Cc1ccco1` (stereo not given) gave RXFP1 antagonist -111* and RXFP1 agonist 0%.
CCC(CC)c1nn2c(N)c(/C=C3\C=Nc4ccccc43)c(=O)nc2s1 was read as B2AR arrestin 0%, RXFP1 antagonist -7, BCR signal inh 7% and RXFP1 agonist -1%.

Compound activity as filed in PubChem BioAssay.
